Assay results reported in PubChem BioAssay.
Activity calls are given as the source filed them. Unless noted, no rule for the calls is given here.

Experiments:
[1] = compounds binding Alexa647 anti-His antibody – biochemical, small-molecule microarray, 635 nm fluorescence, artefact control for SMM control protein annotation, primary screen (AID 1128); conditions: higher = more signal;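 also: score merges feature fluorescence with signal-to-noise for each printed compound spot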
[2] = test system: Human papillomavirus type 1a E7 protein (residues 1-88); test: HPV1a E7 small-molecule binders, primary screen, biochemical, small-molecule microarray, residues 1-88, 635 nm (AID 1129); conditions: small-molecule microarray binding, fluorescence 635 nm; higher = more signal
[3] = biological target: Focal adhesion kinase 1 (Homo sapiens) (UniProt Q05397); test: PTK2 protein binding on printed compound slides – biochemical, small-molecule microarray, 635/667 nm fluorescence, BSA, DTT, primary screen (AID 1130); conditions: 635 nm fluorescence, higher = more signal;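 also: composite of spot emission at 667 nm and signal to noise over triplicate slides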
[4] = test system: Fibrinogen (Alexa647-labelled); test: Alexa647-fibrinogen binding to printed small molecules – biochemical, small-molecule microarray, 635/667 nm fluorescence, artefact control for SMM control-protein annotation, profiling panel (AID 1131); conditions: fibrinogen-A647 binding fluorescence, higher = more signal;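 also: z-score merges 667 nm fluorescence with per-spot signal-to-noise over triplicate slides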
[5] = biological target: Follistatin (Homo sapiens) (UniProt P19883); test: FST protein binding to printed compounds – biochemical, small-molecule microarray, 635/667 nm fluorescence, primary screen (AID 1132); conditions: 635 nm fluorescence, higher = more signal
[6] = biological target: Fibroblast growth factor 2 (Homo sapiens) (UniProt P09038); test: basic fibroblast growth factor binding to printed compounds – biochemical, small-molecule microarray, 635/667 nm fluorescence, primary screen (AID 1133); conditions: FGF2, fluorescence 635/667, higher = more signal
[7] = JC-1 mitochondrial potential readout, lung cancer cells – cell-based, A549, JC-1 fluorescence, basal, 24 h, 100 nL, profiling panel (AID 1138); conditions: higher = more signal;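 also: A549 lung adenocarcinoma cells under basal conditions with no added stimulus; test concentration not given here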
[8] = test system: Lefty1; test: Lefty1 protein binding to printed compounds – biochemical, small-molecule microarray, 635/667 nm fluorescence, primary screen (AID 1139); conditions: fluorescence 635/667, higher = more signal
[9] = test system: wheat germ agglutinin (Triticum aestivum), Alexa647-labelled; test: Alexa647-WGA lectin binding to printed small molecules – biochemical, small-molecule microarray, 635/667 nm fluorescence, artefact control for SMM control-protein annotation, profiling panel (AID 1140); conditions: WGA-A647 binding, 635 nm fluorescence, higher = more signal;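 also: score merges 667 nm feature emission with signal to noise over triplicate slides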
[10] = biological target: Luciferin 4-monooxygenase (Photinus pyralis) (UniProt P08659); test: inhibition of purified Photinus pyralis luciferase – biochemical, luminescence, purified enzyme, 2006 set, primary screen (AID 1141); conditions: purified firefly luciferase, SteadyGlo luminescence, 30 min; higher = more signal, called active from +8 up or from −8 down;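 also: cell-free assay with purified firefly luciferase at 100 ng per well in PBS; test concentration not given here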
[11] = test system: Wnt5a (protein binding on small-molecule microarray); test: small molecules binding Wnt5a protein – biophysical, small-molecule microarray, 635/667 nm fluorescence, primary screen (AID 1142); conditions: 635 nm fluorescence, higher = more signal;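 also: fluorescence read at 667 nm with signal to noise per printed feature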
[12] = ATP-based viability of Huh7 replicon cells – cell-based, CellTiter-Glo luminescence, basal, 48 h, cytotoxicity control for HCV replication inhibitor project, primary screen (AID 1143); conditions: higher = more signal, called active from +8 up or from −8 down;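 also: Huh7 hepatoma cells carrying a hepatitis C replication reporter with no stimulus; test concentration not given here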
[13] = Pseudomonas biofilm growth suppression – PAO1 strain, BacTiter-Glo luminescence, LB-PBS, primary screen (AID 1144); conditions: P. aeruginosa PAO1 biofilm, 12 h, higher = more signal
[14] = basal CRE-LacZ reporter activity in PC12 – cell-based, unstimulated, primary screen (AID 1145); conditions: no forskolin, luminescence, 4.5 h, higher = more signal, called active from +8 up or from −8 down
[15] = forskolin-driven CRE-LacZ activity in PC12 – cell-based, CRE-LacZ reporter, forskolin-stimulated, primary screen (AID 1146); conditions: luminescence, 4.5 h, higher = more signal, called active from +8 up or from −8 down;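 also: PC12 cells with 6xCRE LacZ reporter stimulated by forskolin 10 µM; beta-galactosidase reporter signal reflecting CREB driven transcription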
[16] = biological target: Streptavidin (Streptomyces avidinii) (UniProt P22629); test: compounds binding control protein streptavidin – biophysical, small-molecule microarray, 635/667 nm fluorescence, artefact control for SMM compound annotation, primary screen (AID 1147); conditions: higher = more signal;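 also: signal reflects streptavidin binding to arrayed compounds as a control protein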
[17] = probe aInhba binding on compound microarray – biochemical, small-molecule microarray, 635/667 nm fluorescence, primary screen (AID 1148); conditions: higher = more signal;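 also: score merges 667nm spot fluorescence with signal-to-noise for antibody binding to printed compounds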
[18] = biological target: Torsin-1A (Homo sapiens) (UniProt O14656); test: TOR1A wild-type binding on microarray – cell lysate, small-molecule microarray, lysate, 635/667 nm, primary screen (AID 1149); conditions: COS7 hTOR1A-WT lysate, 635 nm fluorescence, higher = more signal
[19] = biological target: Torsin-1A (Homo sapiens) (UniProt O14656); test: torsin A mutant lysate binding on microarrays – cell lysate, small-molecule microarray, COS7 lysate, 635/667 nm fluorescence, primary screen (AID 1150); conditions: COS7 hTOR1A mutant lysate, 635 nm fluorescence, higher = more signal;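 also: score pools 667 nm emission and signal to noise measuring lysate protein binding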
[20] = test system: Sonic hedgehog protein (Shh); test: Sonic hedgehog microarray binding compounds – biochemical, small-molecule microarray, 635/667 nm fluorescence, primary screen (AID 1151); conditions: 635 nm fluorescence, higher = more signal;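 also: Shh protein binding to compounds spotted on small-molecule microarray slides; score combines spot fluorescence intensity with signal-to-noise across triplicate slides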

Streptavidin (Streptomyces avidinii), sequence (P22629 whole entry, looked up): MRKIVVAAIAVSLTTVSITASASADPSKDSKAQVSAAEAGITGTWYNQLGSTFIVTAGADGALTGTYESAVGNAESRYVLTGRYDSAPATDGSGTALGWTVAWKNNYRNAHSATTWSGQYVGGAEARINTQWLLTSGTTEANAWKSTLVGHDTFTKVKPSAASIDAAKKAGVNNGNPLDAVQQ
Torsin-1A (Homo sapiens), sequence (O14656 whole entry, looked up): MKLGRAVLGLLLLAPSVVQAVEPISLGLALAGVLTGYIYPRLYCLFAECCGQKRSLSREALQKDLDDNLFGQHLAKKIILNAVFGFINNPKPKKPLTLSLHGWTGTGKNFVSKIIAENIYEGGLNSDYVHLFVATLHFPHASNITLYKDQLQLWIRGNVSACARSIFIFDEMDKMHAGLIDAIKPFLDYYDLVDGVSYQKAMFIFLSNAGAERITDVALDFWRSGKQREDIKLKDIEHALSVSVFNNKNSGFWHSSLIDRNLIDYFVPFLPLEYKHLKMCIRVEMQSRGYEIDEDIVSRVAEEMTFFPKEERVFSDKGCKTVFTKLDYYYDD
Fibroblast growth factor 2 (Homo sapiens), sequence (P09038 whole entry, looked up): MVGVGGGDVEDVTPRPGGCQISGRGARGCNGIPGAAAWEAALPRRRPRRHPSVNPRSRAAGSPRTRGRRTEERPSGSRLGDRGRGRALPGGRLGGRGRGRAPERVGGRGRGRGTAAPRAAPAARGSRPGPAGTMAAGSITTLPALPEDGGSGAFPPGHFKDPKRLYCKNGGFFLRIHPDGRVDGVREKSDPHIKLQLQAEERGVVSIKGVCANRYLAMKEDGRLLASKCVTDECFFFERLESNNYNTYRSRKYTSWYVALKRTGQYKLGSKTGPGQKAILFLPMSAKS
Focal adhesion kinase 1 (Homo sapiens), sequence (Q05397 whole entry, looked up): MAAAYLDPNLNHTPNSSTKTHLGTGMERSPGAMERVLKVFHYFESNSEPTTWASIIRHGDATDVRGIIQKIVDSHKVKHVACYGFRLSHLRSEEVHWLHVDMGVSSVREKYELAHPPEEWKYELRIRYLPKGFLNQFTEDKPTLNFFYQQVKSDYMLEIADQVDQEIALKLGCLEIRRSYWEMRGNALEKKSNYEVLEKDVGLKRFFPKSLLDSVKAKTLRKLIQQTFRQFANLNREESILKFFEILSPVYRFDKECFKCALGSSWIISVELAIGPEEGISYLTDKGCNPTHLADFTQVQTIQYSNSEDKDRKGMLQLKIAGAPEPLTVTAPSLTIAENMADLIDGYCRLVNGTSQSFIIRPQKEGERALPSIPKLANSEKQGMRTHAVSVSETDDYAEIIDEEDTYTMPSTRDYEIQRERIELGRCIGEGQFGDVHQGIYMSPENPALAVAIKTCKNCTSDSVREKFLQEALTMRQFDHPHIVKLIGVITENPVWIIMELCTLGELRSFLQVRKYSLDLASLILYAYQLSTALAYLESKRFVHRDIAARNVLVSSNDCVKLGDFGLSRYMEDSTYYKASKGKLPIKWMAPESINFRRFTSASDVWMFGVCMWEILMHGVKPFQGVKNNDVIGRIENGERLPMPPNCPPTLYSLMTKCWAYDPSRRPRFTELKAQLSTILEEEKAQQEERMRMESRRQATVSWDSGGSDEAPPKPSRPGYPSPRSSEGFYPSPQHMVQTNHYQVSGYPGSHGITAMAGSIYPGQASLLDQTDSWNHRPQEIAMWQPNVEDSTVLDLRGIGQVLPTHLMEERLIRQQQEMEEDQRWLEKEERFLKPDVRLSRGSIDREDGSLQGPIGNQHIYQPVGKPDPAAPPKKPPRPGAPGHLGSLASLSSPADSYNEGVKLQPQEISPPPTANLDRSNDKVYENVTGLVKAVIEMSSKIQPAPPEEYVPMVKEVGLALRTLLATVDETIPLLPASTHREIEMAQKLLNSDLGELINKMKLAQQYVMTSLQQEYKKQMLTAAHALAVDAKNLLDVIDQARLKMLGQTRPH
Luciferin 4-monooxygenase (Photinus pyralis), sequence (P08659 whole entry, looked up): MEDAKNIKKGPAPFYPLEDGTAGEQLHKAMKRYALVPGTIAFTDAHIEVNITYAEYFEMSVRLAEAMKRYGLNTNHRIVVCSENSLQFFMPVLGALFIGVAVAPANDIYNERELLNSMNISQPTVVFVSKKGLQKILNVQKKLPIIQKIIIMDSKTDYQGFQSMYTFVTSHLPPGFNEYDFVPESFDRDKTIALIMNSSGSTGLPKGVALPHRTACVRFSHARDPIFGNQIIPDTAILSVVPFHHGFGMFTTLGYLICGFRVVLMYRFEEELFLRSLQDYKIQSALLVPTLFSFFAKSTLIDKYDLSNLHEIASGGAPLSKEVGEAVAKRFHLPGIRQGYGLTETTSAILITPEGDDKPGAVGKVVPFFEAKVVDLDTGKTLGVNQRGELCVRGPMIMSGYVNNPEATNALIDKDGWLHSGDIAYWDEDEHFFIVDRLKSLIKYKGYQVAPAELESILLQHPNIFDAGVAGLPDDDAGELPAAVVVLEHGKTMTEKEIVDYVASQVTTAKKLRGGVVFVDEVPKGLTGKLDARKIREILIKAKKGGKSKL
Follistatin (Homo sapiens), sequence (P19883 whole entry, looked up): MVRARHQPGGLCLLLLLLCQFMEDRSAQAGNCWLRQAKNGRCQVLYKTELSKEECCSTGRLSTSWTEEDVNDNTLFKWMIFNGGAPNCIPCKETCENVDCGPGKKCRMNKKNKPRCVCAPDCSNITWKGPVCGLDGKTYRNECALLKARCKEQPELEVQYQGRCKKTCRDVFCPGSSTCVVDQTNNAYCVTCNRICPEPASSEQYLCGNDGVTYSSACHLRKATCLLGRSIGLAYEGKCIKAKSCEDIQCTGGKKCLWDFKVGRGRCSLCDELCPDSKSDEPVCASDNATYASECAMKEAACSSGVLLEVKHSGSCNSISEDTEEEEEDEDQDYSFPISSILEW

Row | Compound | composite z-score [1] | composite z-score [2] | composite z-score [3] | composite z-score [4] | composite z-score [5] | composite z-score [6] | z-score [7] | composite z-score [8] | composite z-score [9] | z-score [10] | composite z-score [11] | z-score [12] | z-score [13] | z-score [14] | z-score [15] | composite z-score [16] | composite z-score [17] | composite z-score [18] | composite z-score [19] | composite z-score [20]
1 | COC(=O)[C@H](C)NC(=O)CCC1CC(OC(=O)NCc2ccc3c(c2)OCO3)CC2(CCCC(COC(=O)NCc3ccccc3)O2)O1 (stereo not given in full) | 0.554 | 0.938 | -0.0996 | 0.332 | 0.653 | 0.718 | 1.05 | 0.827 | 0.0082 | 0.464 (inactive) | 0.298 | -0.268 (inactive) | -0.801 (inactive) | -0.345 (inactive) | -0.169 (inactive) | 0.115 | -0.0136 | 0.283 | 0.177 | 1.38
2 | CO[C@@H]1[C@H](O)CO[C@H]1C=Cc1ccccc1 | 0.286 | 0.219 | 0.0086 | 0.543 | 0.251 | 0.273 | -0.75 | 0.28 | -0.07 | -0.339 (inactive) | -0.174 | -0.536 (inactive) | 0.165 (inactive) | -0.164 (inactive) | -0.43 (inactive) | -0.223 | -0.182 | -0.518 | 0.0143 | -0.0147
3 | C=CC[C@@H]1C=CC(ON=C(C)C)[C@@H](CO)O1 (stereo not given in full) | 3.16 | -0.901 | 0.0886 | -0.445 | -0.356 | -0.458 | 0.178 | -0.0561 | -0.0488 | -0.0424 (inactive) | -0.174 | 0.28 (inactive) | 0.0414 (inactive) | -1.13 (inactive) | -0.92 (inactive) | 0.543 | 0.0357 | 0.193 | -0.611 | -0.117
4 | CCc1cc2c(nc1CC)CCN(CCC(C)=NO[C@@H]1O[C@H](COC(C)=O)[C@@H](OC(C)=O)[C@H](OC(C)=O)[C@H]1OC(C)=O)C2 | 0.0815 | 0.286 | 0.0487 | 0.816 | 1.03 | 0.559 | -0.766 | 1.42 | 0.167 | 1.03 (inactive) | 0.503 | -1.9 (inactive) | -1.19 (inactive) | 4.05 (inactive) | -0.26 (inactive) | 0.963 | -0.089 | 0.439 | 0.495 | 1.88
5 | COc1ccc2c(c1)O[C@@H](c1cccc(C(F)(F)F)c1)[C@H](O)C2=O | 0.0408 | 0.584 | 0.0103 | 0.289 | 0.282 | 0.656 | 0.903 | 0.309 | 0.408 | 0.335 (inactive) | 0.104 | -2.98 (inactive) | -0.837 (inactive) | 2.27 (inactive) | -0.892 (inactive) | 0.562 | -0.0645 | -0.0248 | 0.215 | 0.37
6 | COC(=O)[C@H](C)NC(=O)CCC1CC(OC(=O)NCCc2ccc(F)cc2)CC2(CCCC(COC(=O)NCC3CCCCC3)O2)O1 (stereo not given in full) | 0.608 | 1.19 | 0.178 | 0.86 | 0.639 | 0.572 | -1.03 | 0.744 | 0.804 | 0.765 (inactive) | 0.374 | -2.59 (inactive) | 0.0852 (inactive) | 0.819 (inactive) | 0.676 (inactive) | 0.915 | -0.0963 | -0.0051 | 0.348 | 0.886
7 | CCN1C(=O)[C@H]2[C@H]3[C@H](O)[C@H](O)CC(=NNC(=O)OCc4ccccc4)[C@@H]3CC[C@H]2C1=O | 0.545 | -0.513 | -0.116 | 0.315 | 0.0633 | -0.0789 | 0.207 | 0.066 | 0.128 | 0.248 (inactive) | 0.0743 | 0.235 (inactive) | 0.511 (inactive) | -0.746 (inactive) | -0.506 (inactive) | 0.131 | -0.0986 | -0.425 | 0.151 | 0.475
8 | COC(=O)[C@H](C)NC(=O)CCC1CC(OC(=O)NCc2ccc3c(c2)OCO3)CC2(CCCC(COC(=O)NCCC(C)C)O2)O1 (stereo not given in full) | 0.363 | 0.63 | 0.73 | 0.87 | 0.831 | 0.531 | -0.822 | 1.25 | 0.0551 | 0.977 (inactive) | 0.151 | -2.02 (inactive) | -0.174 (inactive) | -0.706 (inactive) | -1.22 (inactive) | 0.232 | -0.224 | 0.245 | 0.593 | 1.13
9 | OC[C@H]1O[C@H](C#Cc2ccccc2)C=C[C@@H]1O | -0.0558 | 0.202 | 0.0213 | 0.624 | 0.634 | 0.147 | 0.462 | 0.409 | 0.189 | -1.47 (inactive) | 0.0146 | -0.574 (inactive) | -0.385 (inactive) | -1.07 (inactive) | 0.186 (inactive) | 0.431 | 0.0227 | -0.339 | 0.141 | 0.363
10 | O=C1C=C[C@@H](O)[C@@H]2[C@@H]3C(=O)N(C4CCCCC4)C(=O)[C@@H]3CC[C@@H]12 | 0.575 | 0.55 | 0.431 | 0.831 | 1.21 | 0.826 | 1.09 | 0.629 | 0.0297 | -0.611 (inactive) | 0.474 | -2.62 (inactive) | 0.411 (inactive) | 0.25 (inactive) | 0.915 (inactive) | -0.748 | 0.177 | 0.54 | 0.595 | 0.781
